From PubChem BioAssay (Tox21)
Inconclusive results are not listed. The source made the active and inactive calls. Calls come from the whole dose curve; as a rule, active = well fitted curve in the direction sought with a large enough effect in the signal ratio in the repeat runs (not every such curve was filed as active); inconclusive = weak or mixed curves, or effect the other way; inactive = no such curve, though single readings can be large or run the other way; the % refers to the signal ratio.

Each compound was assayed against Estrogen receptor (Homo sapiens) (UniProt P03372) (assay: qHTS assay to identify small molecule antagonists of the estrogen receptor alpha (ER-alpha) signaling pathway (AID 743069)). Details: HEK293 ER-alpha-UAS-bla, beta-lactamase ratio, antagonist mode; series mostly up to 69.4 µM.
Sequence of Estrogen receptor (Homo sapiens) (P03372 whole entry, looked up): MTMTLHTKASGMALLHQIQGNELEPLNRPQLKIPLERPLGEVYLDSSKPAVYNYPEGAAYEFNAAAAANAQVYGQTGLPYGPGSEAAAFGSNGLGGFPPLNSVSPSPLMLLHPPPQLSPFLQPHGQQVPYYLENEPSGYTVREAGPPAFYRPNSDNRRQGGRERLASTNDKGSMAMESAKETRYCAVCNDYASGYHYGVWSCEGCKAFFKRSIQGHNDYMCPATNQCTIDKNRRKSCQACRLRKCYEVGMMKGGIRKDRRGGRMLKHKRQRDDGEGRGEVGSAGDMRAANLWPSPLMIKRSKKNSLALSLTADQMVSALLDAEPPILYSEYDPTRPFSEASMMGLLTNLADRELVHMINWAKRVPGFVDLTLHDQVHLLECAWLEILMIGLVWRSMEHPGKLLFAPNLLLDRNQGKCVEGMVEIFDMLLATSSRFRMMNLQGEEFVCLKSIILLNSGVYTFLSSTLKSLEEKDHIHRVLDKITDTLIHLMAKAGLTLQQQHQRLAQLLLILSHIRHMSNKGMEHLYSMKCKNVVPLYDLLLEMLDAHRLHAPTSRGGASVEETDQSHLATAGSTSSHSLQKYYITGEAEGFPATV
Text: National Center for Advancing Translational Sciences [NCATS]
NIH Chemical Genomics Center [NCGC]
U.S. Environmental Protection Agency [EPA]
National Institutes of Environmental Health Sciences [NIEHS]
National Toxicology Program [NTP]
U.S. Food and Drug Administration [FDA]
Estrogen receptor (ER), a nuclear hormone receptor, plays an important role in development, metabolic homeostasis and reproduction. Two subtypes of ER, ER-alpha and ER-beta have similar expression patterns with some uniqueness in both types. Endocrine disrupting chemicals (EDCs) and their interactions with steroid hormone receptors like ER causes disruption of normal endocrine function. To identify the compounds that inhibit ER signaling, an ER-alpha-UAS-bla GripTiteTM cell line (Invitrogen, Carlsbad, CA, USA) containing a beta-lactamase reporter gene under the control of an Upstream Activator Sequence (UAS) stably integrated into HEK293 cells was used to screen the Tox21 10K compound library.
Tox21 Assay Protocol Summary:
ER-alpha-bla cells were cultured in assay medium containing 2% charcoal stripped FBS overnight in the culture flasks before the assay was performed. The cells were dispensed at 5,000 cells/5 uL of assay medium per well into black wall/clear-bottom 1536-well plates using a Multidrop Combi (ThermoFisher Scientific, Waltham, MA) dispenser. After the assay plates were incubated at a 37C and 5% CO2 for 4 hr, 23 nL of compounds dissolved in DMSO, positive controls or DMSO only was transferred to the assay plate by a Pintool station (Kalypsys, San Diego, CA), followed by addition of 1 uL of 17beta-estradiol in assay medium using a Flying Reagent Dispenser (Aurora Discovery, San Diego, CA). The plates were incubated at 37C and 5% CO2 for 18 hr. Then 1 uL of LiveBLAzerTM B/G FRET substrate was added using a Flying Reagent Dispenser, the plates were incubated at room temperature for 2 hours, and fluorescence intensity was measured by an Envision plate reader (PerkinElmer, Shelton, CT).
In the case of `Nc1nnnn1-c1ccccc1`, the outcome was “inactive”.
For `CC(=O)C1C(=O)C=C(C)OC1=O` (stereo not given), the outcome was “inactive”.
In the case of `CCCCCCCCCCCCCCC(=O)NC(CO)CCCCCCCCCCCCCC` (stereo not given), the outcome was “inactive”.
In the case of `CC1OCCC1=O` (stereo not given), the outcome was “inactive”.
`C=CC(=O)OCC1CCCO1` (stereo not given) was tested, and the outcome was “inactive”.
In the case of `CC(=O)OC1CCCCC1C(C)(C)C` (stereo not given), the outcome was “inactive”.
In the case of `CC(C)Cn1cnc2c1c(=O)n(C)c(=O)n2C`, the outcome was “inactive”.
For `CCCCCCCCCCCCCCCCCC#N`, the outcome was “inactive”.
In the case of `O=C(O)CCCCCC(=O)O`, the outcome was “inactive”.
For `CCCCOCC(C)O` (stereo not given), the outcome was “inactive”.
With `ONc1ccccc1` the outcome was “inactive”.
For `CN(C)CCN(C)CCO`, the outcome was “inactive”.
For `CCC(C)C(C)=O` (stereo not given), the outcome was “inactive”.
`CC(=O)CC(=O)OC(C)(C)C` was tested, and the outcome was “inactive”.
With `CC(C)(C)NC[C@H](O)COc1cccc2c1CCCC2=O` the outcome was “inactive”.
In the case of `CC1CC(=O)CC(C)(C)C1` (stereo not given), the outcome was “inactive”.
`Cc1cc(C)c(C(=O)O)c(C)c1` was tested, and the outcome was “inactive”.
With `O=C1CCCCO1` the outcome was “inactive”.
For `CC1(C)[C@H]2CC[C@](C)(C2)[C@H]1O`, the outcome was “inactive”.
With `COc1ccc2c(c1)c1c3n2CCN(C)C3=NCC1` the outcome was “inactive”.
For `CO[C@@]1(NC(=O)Cc2cccs2)C(=O)N2C(C(=O)O)=C(COC(N)=O)CS[C@@H]21`, the outcome was “inactive”.
For `Cc1ncc([N+](=O)[O-])n1CC(C)O` (stereo not given), the outcome was “inactive”.
With `Nc1nc(-c2ccccc2)c(Br)c(=O)[nH]1` the outcome was “inactive”.
For `CCCCCCC1(C)CCC(=O)O1` (stereo not given), the outcome was “inactive”.
`COC(C)(OC)OC` was tested, and the outcome was “inactive”.
In the case of `CCCC(=O)OC/C=C(\C)CCC=C(C)C`, the outcome was “inactive”.
`CCC/C=C(\C=O)CC` was tested, and the outcome was “inactive”.
In the case of `CC1(C)CC(OC(=O)CCCCCCCCC(=O)OC2CC(C)(C)NC(C)(C)C2)CC(C)(C)N1`, the outcome was “inactive”.
`NCCOCCN` was tested, and the outcome was “inactive”.
With `CC/C(C)=N\O[Si](C)(O/N=C(\C)CC)O/N=C(\C)CC` the outcome was “inactive”.
In the case of `CC(C)CO`, the outcome was “inactive”.
With `CCCCOC(=O)[C@H](C)O` the outcome was “inactive”.
For `CCC(C)OC(C)CC` (stereo not given), the outcome was “inactive”.
`O=C=NCC1CCCC(CN=C=O)C1` (stereo not given) was tested, and the outcome was “inactive”.
With `CC1(C)Cc2cccc(N)c2O1` the outcome was “inactive”.
For `Cc1ccc(C(=O)O)cc1[N+](=O)[O-]`, the outcome was “inactive”.
For `c1ccc2cnccc2c1`, the outcome was “inactive”.
`CC(C)Nc1ccccc1` was tested, and the outcome was “inactive”.
In the case of `CCCC(=O)Nc1ccc(OCC(O)CNC(C)C)c(C(C)=O)c1` (stereo not given), the outcome was “inactive”.
For `CC/C=C\CCOC(=O)c1ccccc1O`, the outcome was “inactive”.
